For six compounds, composite z-score and z-score results are on record in PubChem BioAssay.

For assay [1], the system named is Plasmodium falciparum Sir2 (PF13_0152, Sir2A). Put plainly: Plasmodium falciparum Sir2A binding compounds – biochemical, small-molecule microarray, 635 nm fluorescence, primary screen (AID 1098).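 Note: score merges spot fluorescence intensity with its signal-to-noise ratio.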 Conditions: fluorescence 635 nm, higher = more signal.
Assay [2] is described as follows: probe aDKK1 binding to arrayed compounds – biochemical, biotinylated probe, 635/667 nm fluorescence, primary screen (AID 1099).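 Note: score merges 667nm spot fluorescence with signal to noise across triplicate slides.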 Particulars: small-molecule microarray, higher = more signal.
Assay [3] in a line: probe aCHRDL2 binding to arrayed compounds – biochemical, biotinylated probe, 635/667 nm fluorescence, primary screen (AID 1100). Particulars: small-molecule microarray, higher = more signal.
Assay [4] can be described thus: change in splice reporter luminescence, either direction, cell-based, HEK293, spliceosome inhibition project, primary screen (AID 1101).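 Note: HEK293 cells carrying a splicing-competent luciferase reporter gene; test concentration not given here.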 Conditions: HEK293 splicing luciferase reporter, 24 h, higher = more signal, called active from +8 up or from −8 down.
Assay [5] addresses Fibroblast growth factor 10 (Homo sapiens) (UniProt O15520). Put plainly: compounds binding fibroblast growth factor 10 – biochemical, small-molecule microarray, 635 nm fluorescence, primary screen (AID 1102). Particulars: FGF10 binding, fluorescence 635 nm, higher = more signal.
The test system of assay [6] is glycogen synthase kinase-3 (GSK3A per assay name; protocol says GSK3B). Put plainly: compounds binding glycogen synthase kinase-3 – biochemical, small-molecule microarray, 635 nm fluorescence, GSK3A, primary screen (AID 1103). Note: the record names both GSK3A and GSK3B. Conditions: fluorescence 635 nm, higher = more signal.
In assay [7] the target is Epidermal growth factor receptor (Homo sapiens) (UniProt P00533). Put plainly: compounds binding epidermal growth factor receptor – biochemical, small-molecule microarray, 635 nm fluorescence, primary screen (AID 1104).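 Note: score merges 667 nm emission intensity with spot signal to noise over triplicate slides.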 Particulars: EGFR binding, higher = more signal.
Assay [8] addresses Follistatin-related protein 3 (Homo sapiens) (UniProt O95633). Put plainly: compounds binding follistatin-related protein 3 – biochemical, small-molecule microarray, 635 nm fluorescence, primary screen (AID 1105).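 Note: score merges emission near 667 nm and signal to noise per printed spot across three slides.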 Particulars: FSTL3 binding, higher = more signal.
In assay [9] the target is Dickkopf-related protein 1 (Homo sapiens) (UniProt O94907). The experiment in a line: small molecules binding DKK1 protein – biochemical, small-molecule microarray, 635 nm fluorescence scan, primary screen (AID 1106).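 Note: score merges emission near 667 nm with signal to noise over three replicate slides.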 Conditions: higher = more signal.
For assay [10], the system named is Inhibin beta A chain (activin A). Put plainly: small molecules binding activin A – biochemical, small-molecule microarray, 635 nm fluorescence scan, primary screen (AID 1107).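 Note: mouse activin A protein probed at 4.33 µg/mL on printed slides; score merges bound-protein fluorescence near 667 nm with spot signal-to-noise.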 Conditions: INHBA, higher = more signal.
In assay [11] the test system is Human papillomavirus type 1a protein E7 (residues 44-93). Put plainly: small molecules binding HPV E7 44-93 – biochemical, small-molecule microarray, residues 44-93, 635 nm fluorescence, primary screen (AID 1108).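 Note: E7 fragment applied at 1 µg/mL in TBST for 1 h at 4 C; score combines spot fluorescence with its signal to noise ratio.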 Conditions: fluorescence 635 nm, higher = more signal.
Assay [12] in a line: hepatitis C replication reporter changes, two-sided – Huh7 cells, luciferase reporter, HCV replication inhibitor project, primary screen (AID 1109).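 Note: huh7 hepatoma cells harbouring a luciferase neomycin HCV replicon reporter; luciferase luminescence as measure of HCV replicon replication; test concentration not given here.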 Conditions: Huh7 HCV replicon luciferase reporter, 48 h; higher = more signal. (In general: A reporter such as luciferase makes a cellular process visible.)
The target in assay [13] is Left-right determination factor 2 (Homo sapiens) (UniProt O00292). The experiment in a line: small molecules binding LEFTY2 protein – biochemical, small-molecule microarray, 635 nm fluorescence scan, primary screen (AID 1110). Particulars: higher = more signal.
In assay [14] the target is Calmodulin-1 (Homo sapiens) (UniProt P0DP23). The experiment in a line: small molecules binding calmodulin-1 with EGTA – biochemical, small-molecule microarray, Cy5-labelled CALM1, profiling panel (AID 1111).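 Note: labelled calmodulin applied in Tris saline Tween buffer holding calcium plus EGTA and DTT.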 Conditions: Cy5-CALM1 binding fluorescence, higher = more signal.
For assay [15] the target is unchanged. Put plainly: small molecules binding Ca-loaded calmodulin-1 – biochemical, small-molecule microarray, Cy5-labelled CALM1, plus calcium, artefact control for SMM control-protein annotation, profiling panel (AID 1112).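 Note: score merges spot fluorescence with signal to noise from triplicate slides.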 Particulars: Cy5-CALM1 binding fluorescence, higher = more signal.
Assay [16] can be described thus: probe aWnt5a binding to arrayed compounds – biochemical, biotinylated probe, 635/667 nm fluorescence, primary screen (AID 1113).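 Note: score merges 667 nm fluorescence intensity with signal-to-noise per printed feature.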 Particulars: small-molecule microarray, higher = more signal.
Assay [17] can be described thus: probe aShh binding to arrayed compounds – biochemical, biotinylated probe, 635/667 nm fluorescence, primary screen (AID 1114).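 Note: probe is biotin-labelled aShh protein from a stem cell growth factor screen; measures binding of labelled protein to compounds printed on the slide; score merges feature fluorescence at 667 nm with signal-to-noise.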 Conditions: small-molecule microarray, higher = more signal.
The nature of assay [18]: probe aNog binding to arrayed compounds – biochemical, biotinylated probe, 635/667 nm fluorescence, primary screen (AID 1115).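 Note: probe is biotinylated aNog protein used at 0.15 µg/mL for 1 h at 4 C; z-score combines 667 nm fluorescence of each spot with its signal to noise.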 Conditions: small-molecule microarray, higher = more signal.
In assay [19] the target is Torsin-1A-interacting protein 1 (Homo sapiens) (UniProt Q5JTV8). Put plainly: compound microarray binding of lysate hLAP1 – cell lysate, small-molecule microarray, COS7 lysate, 635/667 nm fluorescence, primary screen (AID 1116). Conditions: 635 nm fluorescence, higher = more signal.
Assay [20] deals with Alpha-bungarotoxin (Bungarus multicinctus) (UniProt P60615). Put plainly: compounds binding labelled alpha-BTX control protein – biochemical, small-molecule microarray, Alexa647 label, 635/667 nm fluorescence, artefact control for SMM control protein annotation, profiling panel (AID 1117). Particulars: alpha-BTX-A647 binding fluorescence, higher = more signal.

Where “and” joins values, the source holds several entries; their conditions need not be identical. Identical values can stand only once. Calls of active or inactive are those of the source.

Dickkopf-related protein 1 (Homo sapiens), sequence (O94907 whole entry, looked up): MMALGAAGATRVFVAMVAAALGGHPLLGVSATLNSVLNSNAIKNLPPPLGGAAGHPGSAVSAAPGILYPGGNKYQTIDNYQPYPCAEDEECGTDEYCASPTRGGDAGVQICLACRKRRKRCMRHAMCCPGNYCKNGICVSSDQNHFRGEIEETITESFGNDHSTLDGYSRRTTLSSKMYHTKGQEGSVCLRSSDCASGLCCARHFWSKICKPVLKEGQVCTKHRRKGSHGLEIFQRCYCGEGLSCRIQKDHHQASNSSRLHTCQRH
Alpha-bungarotoxin (Bungarus multicinctus), sequence (P60615 whole entry, looked up): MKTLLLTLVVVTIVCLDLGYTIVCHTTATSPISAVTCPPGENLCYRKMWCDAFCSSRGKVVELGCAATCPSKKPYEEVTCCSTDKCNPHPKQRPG
Torsin-1A-interacting protein 1 (Homo sapiens), sequence (Q5JTV8 whole entry, looked up): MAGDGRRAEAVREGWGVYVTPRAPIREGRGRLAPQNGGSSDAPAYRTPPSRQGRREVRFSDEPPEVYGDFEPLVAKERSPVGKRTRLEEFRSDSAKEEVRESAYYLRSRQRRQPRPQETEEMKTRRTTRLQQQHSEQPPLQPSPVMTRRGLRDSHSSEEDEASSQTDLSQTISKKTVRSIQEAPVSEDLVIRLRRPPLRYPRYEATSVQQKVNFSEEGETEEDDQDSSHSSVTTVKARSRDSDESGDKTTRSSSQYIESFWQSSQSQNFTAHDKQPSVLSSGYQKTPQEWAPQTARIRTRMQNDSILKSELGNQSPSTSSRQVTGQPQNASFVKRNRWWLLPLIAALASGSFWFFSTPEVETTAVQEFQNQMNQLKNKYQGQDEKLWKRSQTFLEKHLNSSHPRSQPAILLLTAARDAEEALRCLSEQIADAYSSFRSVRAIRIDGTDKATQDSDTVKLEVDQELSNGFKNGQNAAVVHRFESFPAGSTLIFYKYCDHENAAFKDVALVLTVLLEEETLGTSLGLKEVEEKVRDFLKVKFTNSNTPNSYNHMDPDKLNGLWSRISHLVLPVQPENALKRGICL
Left-right determination factor 2 (Homo sapiens), sequence (O00292 whole entry, looked up): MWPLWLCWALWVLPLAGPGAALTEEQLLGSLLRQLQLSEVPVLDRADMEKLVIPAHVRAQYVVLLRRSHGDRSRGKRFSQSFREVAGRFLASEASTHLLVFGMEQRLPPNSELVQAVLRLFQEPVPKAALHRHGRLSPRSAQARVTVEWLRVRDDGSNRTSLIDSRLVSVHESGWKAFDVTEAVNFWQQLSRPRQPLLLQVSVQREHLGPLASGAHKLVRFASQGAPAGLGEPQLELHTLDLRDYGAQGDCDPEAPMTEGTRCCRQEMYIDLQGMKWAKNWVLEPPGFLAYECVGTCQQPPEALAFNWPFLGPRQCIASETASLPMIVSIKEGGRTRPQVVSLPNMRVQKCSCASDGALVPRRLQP
Fibroblast growth factor 10 (Homo sapiens), sequence (O15520 whole entry, looked up): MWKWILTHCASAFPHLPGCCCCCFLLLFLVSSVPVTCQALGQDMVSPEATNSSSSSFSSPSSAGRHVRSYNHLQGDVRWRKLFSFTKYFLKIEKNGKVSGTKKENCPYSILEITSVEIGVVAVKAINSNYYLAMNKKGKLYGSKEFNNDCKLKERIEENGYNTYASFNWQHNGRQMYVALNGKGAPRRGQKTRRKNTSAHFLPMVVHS
Epidermal growth factor receptor (Homo sapiens), sequence (P00533 whole entry, looked up): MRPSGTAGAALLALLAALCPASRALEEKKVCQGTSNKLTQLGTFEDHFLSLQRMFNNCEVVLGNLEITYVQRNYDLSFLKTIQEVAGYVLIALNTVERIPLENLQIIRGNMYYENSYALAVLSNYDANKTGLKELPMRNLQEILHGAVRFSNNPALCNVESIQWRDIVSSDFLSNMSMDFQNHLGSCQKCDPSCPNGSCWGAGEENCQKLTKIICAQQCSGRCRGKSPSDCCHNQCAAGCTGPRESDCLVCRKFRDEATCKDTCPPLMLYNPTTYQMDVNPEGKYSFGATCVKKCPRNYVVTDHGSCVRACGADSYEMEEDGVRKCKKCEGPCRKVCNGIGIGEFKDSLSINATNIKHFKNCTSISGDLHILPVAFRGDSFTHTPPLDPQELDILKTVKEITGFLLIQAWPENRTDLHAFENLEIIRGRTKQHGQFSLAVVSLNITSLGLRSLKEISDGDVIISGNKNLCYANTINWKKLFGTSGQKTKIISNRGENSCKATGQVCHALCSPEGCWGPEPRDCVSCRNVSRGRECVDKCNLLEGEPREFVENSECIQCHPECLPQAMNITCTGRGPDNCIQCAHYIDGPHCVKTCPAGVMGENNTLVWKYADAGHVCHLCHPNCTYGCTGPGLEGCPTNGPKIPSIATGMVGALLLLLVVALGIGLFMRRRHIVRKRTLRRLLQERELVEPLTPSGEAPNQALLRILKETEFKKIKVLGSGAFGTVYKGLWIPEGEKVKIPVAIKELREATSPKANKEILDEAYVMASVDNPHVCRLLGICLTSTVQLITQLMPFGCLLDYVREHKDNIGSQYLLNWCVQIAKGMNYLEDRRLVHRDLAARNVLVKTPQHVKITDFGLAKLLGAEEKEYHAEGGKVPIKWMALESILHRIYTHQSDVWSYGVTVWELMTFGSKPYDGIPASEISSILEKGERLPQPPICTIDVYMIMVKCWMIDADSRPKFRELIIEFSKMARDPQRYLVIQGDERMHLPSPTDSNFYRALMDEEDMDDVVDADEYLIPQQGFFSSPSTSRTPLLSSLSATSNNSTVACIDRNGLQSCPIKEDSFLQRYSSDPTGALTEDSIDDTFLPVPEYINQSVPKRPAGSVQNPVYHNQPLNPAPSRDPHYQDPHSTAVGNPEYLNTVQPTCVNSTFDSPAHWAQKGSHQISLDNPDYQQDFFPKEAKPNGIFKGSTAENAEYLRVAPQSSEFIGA
Follistatin-related protein 3 (Homo sapiens), sequence (O95633 whole entry, looked up): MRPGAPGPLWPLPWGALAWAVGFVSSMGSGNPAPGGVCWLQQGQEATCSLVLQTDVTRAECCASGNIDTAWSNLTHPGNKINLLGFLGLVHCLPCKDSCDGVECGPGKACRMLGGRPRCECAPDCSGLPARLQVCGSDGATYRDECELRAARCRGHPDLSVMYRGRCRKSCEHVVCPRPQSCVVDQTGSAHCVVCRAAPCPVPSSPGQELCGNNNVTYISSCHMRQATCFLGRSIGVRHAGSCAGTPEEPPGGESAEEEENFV

As to `C=CCN(CCCCC)C(=O)C1N(c2c(Cl)cccc2CO)C(=O)C2C(C(=O)O)C3C=CC21O3` (stereo not given), the composite z-score in [1] is -0.116 and 0.397; in [2], 0.784 and 0.13; in [3], 0.479 and 1.12; in [5], -1.35 and -1.3; in assay [6], -0.607 and -1.18; in assay [7] it was -3.02 and -1.91. Further, the composite z-score in [8] is -2.09 and -2.23; in assay [9], -2.91 and -2.56; in [10], -1.96 and -1.99; in [11], -0.495 and -1.04; in assay [13], -1.3 and -3.32; in assay [14] it was -0.522 and -1.03. The composite z-score in assay [15] is 0.639 and 0.545; in assay [16], -0.292 and -0.23; in assay [17] it was -0.214 and -0.262; in assay [18], 0.0029 and 0.0473; in assay [19], 0.443 and -0.697; in [20], -1.91 and -1.04. Besides, the z-score in [4] was -0.282 (inactive) and -0.455 (inactive); in [12], -1.62 and -0.992.
For `CCN1C(=O)[C@H]2[C@H]3[C@H](O)[C@H](O)CC(=NNC(=O)OCc4ccc(OC)cc4)[C@H]3CC[C@H]2C1=O`, the composite z-score in assay [1] was 0.182; in assay [2] it was 1.55; in assay [3], 1.27; in assay [5] it was 0.178; in assay [6], -0.152; in [7], -0.698. Moreover, the composite z-score in assay [8] was 0.0229; in assay [9] it was -0.819; in [10], 0.0193; in assay [11], -0.432; in [13], 0.261; in [14], -0.222. Besides, the composite z-score in assay [15] was 0.161; in assay [16], 0.0597; in assay [17], 0.0611; in assay [18], 0.664; in [19], 0.537; in assay [20], 0.379. For the same compound, the z-score in assay [4] was -0.324 (inactive); in [12], 0.182.
`C=CCN(Cc1ccccc1)C(=O)C1N(C(C)(C)CO)C(=O)C2C(C(=O)O)C3C=CC21O3` (stereo not given): the composite z-score in assay [1] is 0.107 and 0.29; in assay [2], -0.135 and -0.486; in assay [3], 0.708 and 0.849; in [5], -1.46 and -2; in [6], -0.767 and -1.51; in assay [7], -2.64 and -1.86. Also, the composite z-score in [8] was -1.45 and -1.73; in assay [9], -2.3 and -1.58; in [10], -4.6 and -2.88; in assay [11] it was -1.71 and -2.2; in assay [13], -2.75 and -1.49; in [14], -0.23 and -0.697. In addition, the composite z-score was 1.19 and 0.132 in assay [15]; -0.202 and -0.224 in assay [16]; -0.138 and -0.206 in assay [17]; 0.196 and -0.47 in assay [18]; 0.148 and -1.17 in assay [19]; -2.89 and -1.25 in assay [20]. Also, the z-score is 0.0525 (inactive) and 0.382 (inactive) in assay [4]; -1.39 and 0.81 in assay [12].
For `CCCCN1CC=CC23O[C@@H]4C=CCCOC(=O)C4[C@H]2C(=O)N(C(C)CO)[C@@H]3C1=O` (stereo not given in full), the composite z-score was 0.381 and 0.0105 in assay [1]; -0.286 and -0.221 in assay [2]; 0.473 and -0.194 in assay [3]; -0.346 and 0.232 in [5]; -0.662 and -0.551 in [6]; -0.683 and -0.191 in assay [7]. The composite z-score in assay [8] is -0.934 and -0.0066; in assay [9], -0.135 and 0.176; in assay [10], 0.958 and 1.07; in assay [11], 0.228 and -0.107; in assay [13], -0.321 and 0.0741; in assay [14], -0.495 and 0.257. Also, the composite z-score was -0.396 and 0.473 in assay [15]; -0.0403 and -0.154 in assay [16]; 0.171 and 0.0637 in assay [17]; 0.179 and 0.0775 in [18]; -0.19 and 0.191 in [19]; -0.44 and -0.137 in assay [20]. For the same compound, the z-score in assay [4] is 0.856 (inactive) and -0.0825 (inactive); in assay [12] it was -0.797 and -0.144.
With `C=CCN(CCCC)C(=O)C(c1cccs1)N(C(=O)/C=C\C(=O)O)c1ccc(CCO)cc1` (stereo not given), the composite z-score is -0.292 and 0.315 in assay [1]; 0.219 and -0.11 in assay [2]; 0.864 and 1.06 in assay [3]; -1.34 and -1.59 in assay [5]; -1.58 and -1.35 in assay [6]; -1.11 and -2.45 in [7]. The composite z-score is -0.963 and -2.14 in assay [8]; -1.99 and -4.28 in assay [9]; -1.22 and -1.99 in assay [10]; -0.541 and -0.68 in [11]; -2.24 and -2.46 in assay [13]; -0.324 and -0.724 in [14]. Also, the composite z-score in [15] was 0.423 and 0.395; in assay [16], -0.13 and -0.262; in assay [17], -0.0904 and -0.276; in assay [18], -0.0621 and -0.0827; in assay [19], 1.13 and -0.803; in assay [20], 0.749 and -2.47. In addition, the z-score in assay [4] was 0.243 (inactive) and -0.284 (inactive); in assay [12], -1.03 and 0.741.
`CC(C)=CCCC(C)=CCON=C1C[C@@H](O)[C@@H](O)[C@@H]2[C@@H]3C(=O)N([C@@H](C)c4ccccc4)C(=O)[C@@H]3CC[C@H]12`: the composite z-score is 0.948 in assay [1]; -0.238 in assay [2]; -0.213 in assay [3]; 0.739 in assay [5]; 0.692 in assay [6]; 0.525 in assay [7]. Further, the composite z-score was 0.718 in assay [8]; 0.645 in assay [9]; 1.15 in [10]; 0.893 in assay [11]; 0.773 in assay [13]; -0.282 in assay [14]. The composite z-score in [15] was -0.782; in assay [16], -0.0644; in assay [17], 0.265; in assay [18], -0.44; in assay [19] it was 0.166; in assay [20] it was 0.417. For the same compound, the z-score in assay [4] is -1.19 (inactive); in assay [12], -0.745.
